KDM4E inh – JMJD2E (human) inhibition. 230,000 tested, 1.6% active. JMJD2E catalytic domain, FDH-coupled NADH fluorescence (FDH is formaldehyde dehydrogenase). Potency, µM (highest dose often 57.1 µM), without a hit: top-dose activity change, negative = inhibition, most hits filed as inhibitors. B2RXH2; active means well fitted inhibition curve with a large enough effect, not every such curve was filed as active; inconclusive means small, poorly fitted or top-dose-only effect, or another doubt; inactive means no such curve, though single readings can be large or run the other way;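 further: 0% = wells with enzyme and -100% = buffer wells without enzyme; nearly all actives have a fitted effect of over 50% in size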
APE1 inh-1 – blocks human APE1 abasic DNA cleavage. P27695. recombinant APE1, TAMRA/BHQ-2 abasic DNA cleavage fluorescence. Potency, µM (highest dose often 65.8 µM), inactives show top-dose activity change, negative = inhibition, usual class: inhibitors. 350,000 tested, 0.35% active. AID 2517;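 further: plate controls were vehicle for no effect and reference inhibitor for full effect; nearly all actives have a fitted effect of over 55% in size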
Target sequence (P27695 whole entry, looked up): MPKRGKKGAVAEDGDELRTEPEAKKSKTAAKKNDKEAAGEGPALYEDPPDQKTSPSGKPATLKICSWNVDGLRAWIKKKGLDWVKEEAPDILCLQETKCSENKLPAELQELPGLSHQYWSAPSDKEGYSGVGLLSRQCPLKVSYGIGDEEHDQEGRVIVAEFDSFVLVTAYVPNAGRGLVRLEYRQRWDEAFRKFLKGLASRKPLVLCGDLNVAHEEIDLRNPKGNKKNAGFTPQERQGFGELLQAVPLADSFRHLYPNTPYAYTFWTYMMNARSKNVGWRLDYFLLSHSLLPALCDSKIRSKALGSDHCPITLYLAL
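APE1 at 0.75 nM final was preincubated with compound 15 min at room temperature, then 50 nM double-stranded THF abasic-site substrate (5'-TAMRA/3'-BHQ-2) was added. Fluorescence (ex 525/em 598 nm) was read kinetically; third-minus-first read gave activity.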
BLM inh – inhibitors of human Bloom syndrome helicase BLM; AID 2528; P54132; recombinant BLM DNA unwinding, fluorescence dequenching; Potency, µM (series often up to 56.1 µM), without a hit: top-dose activity change, negative = inhibition, usual class: inhibitors; 350,000 tested, 0.2% active;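 further: plate controls were vehicle for no effect and no enzyme for full effect; nearly all actives have a fitted effect of over 35% in size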
RECQ1 inh – RECQ1 (human) helicase inhibition; RECQ1 DNA unwinding, red fluorescence kinetic read; 240,000 tested, 0.54% active; Potency, µM (series often up to 57.3 µM), for inactives: at the highest dose activity, negative = inhibition, hits mostly inhibitors; P46063; AID 2549;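 further: plate controls were vehicle for no effect and no enzyme for full effect; nearly all actives have a fitted effect of over 30% in size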
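50 nM RECQ1T1 preincubated 15 min with compound in Tris pH 8.0 buffer with MgCl2, DTT, Tween-20 and 2.5 ug/ml poly(dI-dC); started with 200 nM TAMRA/BHQ-2 forked duplex and 2 mM ATP. Unwinding read as fluorescence (525/598 nm), two reads 2 h apart.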
PKM2 act – activators of human pyruvate kinase M2. P14618. purified PKM2, Kinase-Glo ATP luminescence, activation; response scale: 0% is enzyme alone, no compound. Potency, µM (series often up to 57.5 µM), for the others: at the highest dose activation, usual class: activators. 260,000 tested, 0.34% active; further: nearly all actives have a fitted effect of over 55% in size
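Purified hPK-M2 (>95% pure) converted ADP (0.1 mM final) to ATP with 0.5 mM PEP in 50 mM imidazole pH7.2, KCl, MgCl2, Tween 20, BSA; 1 h at room temperature. ATP detected by Kinase-Glo luminescence.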
DNA dye displace – counter-screen for APE1 inhibitors: DNA dye displacement. shares compounds with APE1 inh-1. DNA fluorescent dye displacement counterscreen, fluorescence. Potency, µM (top dose mostly 28.5 µM), for the others: at the top dose activity change, negative = inhibition, most hits filed as inhibitors. 480 tested, 7% active. AID 2564;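 further: loss of thiazole orange fluorescence as the dye is displaced from duplex DNA; 0% = ThO with dsDNA and no compound and -100% = ThO without dsDNA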
Endo IV inh – counter-screen for APE1 inhibitors: inhibitors of E. coli endonuclease IV | shares compounds with APE1 inh-1 | E. coli Endo IV, fluorogenic AP-site DNA cleavage | Potency, µM (top dose mostly 27.1 µM), for the others: top-dose activity change, negative = inhibition, usual class: inhibitors | 560 tested, 4% active | AID 2565;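 further: plate controls were uninhibited enzyme wells for no effect and no enzyme buffer wells for full effect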
APE1 inh-2 – confirmation of inhibitors of human APE1 endonuclease | purified APE1, fluorogenic abasic-site DNA cleavage | Potency, µM (series often up to 57.1 µM), without a hit: at the highest dose activity change, negative = inhibition, hits mostly inhibitors | 750 tested, 44% active | shares compounds with APE1 inh-1 | AID 2572; further: nearly all actives have a fitted effect of over 30% in size
APE1 FP – compounds that displace a DNA probe from human APE1 | shares compounds with APE1 inh-1 | APE1 binding to TAMRA-labelled double-stranded DNA, fluorescence polarization displacement | Potency, µM (titrated, usually from 28.5 µM), for the others: top-dose activity, negative = inhibition, hits mostly inhibitors | 480 tested, 7% active | AID 2573
* hit, by the source's call; i = inactive; u = inconclusive; x = not tested or not shown; ! = not active in a repeat; [ ] = another dose, or the depositor's remark. Shown is part of a subset that was picked to be rich in hits. Unless noted, the call rests on the fitted dose curve; in most records, active means well fitted curve in the direction sought with a large enough effect; inconclusive means small, poorly fitted or top-dose-only effect, or another doubt; inactive means no such curve, though single readings can be large; an effect the other way counts as inactive or inconclusive. Unless noted, on the % scale 0 is the no-effect control and ±100 the full control effect; potency means the concentration at half of the fitted maximal effect.

SMILES | KDM4E inh | APE1 inh-1 | BLM inh | RECQ1 inh | PKM2 act | DNA dye displace | Endo IV inh | APE1 inh-2 | APE1 FP
COc1ccc2cc3cc(C(=O)NCc4cccs4)oc3nc2c1 | u | 0.6% | -23.2% | -6.8% | 5.9% | x | x | -11.5% | x
COCCNC(=O)CSc1nnc(-c2ccc(OC)c(OC)c2)c(-c2ccc(OC)c(OC)c2)n1 | x | x | 1.5% | x | x | x | x | x | x
Cc1c(O)cc2c(c1O)C(=O)CC(c1ccc(O)cc1)O2 (stereo not drawn) | -16.3% | 1.58µM* | -24.6% | 25.1µM* | 16.7% | -11.4% | -2.6% | 4.47µM* | u
CCn1cc(C(=O)O)c(=O)c2cc(F)c(N3CCN(S(=O)(=O)c4ccc(NC(=O)OC)cc4)CC3)cc21 | u | 3.4% | -3.7% | 2.9% | 0.7% | x | x | -28.1% | x
O=C(Nc1nc2nccc(-c3ccccc3)n2n1)c1ccccc1 | u | -10.6% | -10.2% | -9.1% | -1.0% | x | x | -23.6% | x
O=C(O)c1cc2cc(F)ccc2[nH]1 | u | -3.2% | -2.4% | 0.7% | -2.8% | x | x | u | x
CCOc1cc(/C=N/Nc2cc(C)nc(-n3nc(C)cc3C)n2)ccc1O | u | 3.2% | -4.8% | -1.3% | -7.6% | x | x | -22.1% | x
COc1c(-c2coc3cc4c(cc3c2=O)CC(O)C(C)(C)O4)ccc2c1C=CC(C)(C)O2 (stereo not drawn) | 4.1% | 13.2% | -18.9% | -4.7% | x | x | x | x | x
COc1cc2c(cc1OC)[C@@H](c1ccccc1)CN(C)CC2 | x | -1.6% | x | x | x | x | x | x | x
Cc1cccc(SCc2noc(C(=O)NCC3CCCO3)c2C(=O)O)c1 (stereo not drawn) | -5.8% | -0.6% | -0.3% | -9.9% | -0.5% | x | x | x | x
CC1(C)OC(=O)C(=Cc2ccc(-c3ccc(Cl)c(C(=O)O)c3)o2)C(=O)O1 | u | 22.4µM* | 44.2% | -3.0% | 19.4% | 0.4% | 2.4% | u | -3.5%
COC(=O)c1ccc(-n2c(C)cc(-c3csc(NC(=O)c4ccc(S(=O)(=O)N(C)C)cc4)n3)c2C)cc1 | u | -0.5% | -9.8% | -0.6% | -0.3% | x | x | x | x
O=C(CSc1nnc(SCc2ccccc2)s1)N/N=C/C=C\c1ccco1 | u | 17.8µM* | 17.8µM* | 25.1µM* | u | 12.6µM* | -10.4% | 12.6µM* | u
O=C(O)CCCN1C(=O)/C(=C/C=C/c2ccco2)SC1=S | -0.1% | u | 7.6% | -4.9% | -18.6% | -4.7% | 121.2% | 5.01µM* | u
CC(=O)Nc1sc(N/N=C/c2ccc(N(C)C)cc2)nc1-c1ccc(C)cc1 | u | -4.7% | -11.1% | -5.0% | 25.5% | x | x | x | x
Cc1cccc(NC(=O)CN2C(=O)N/C(=C\c3cccn3-c3cccc(C(=O)O)c3)C2=O)c1 | u | u | -4.9% | i | -3.0% | -1.0% | 8.8% | u | 1.9%
Cc1cc(C)c(Cn2c3ccccc3c3cnn(CC(=O)NCc4ccccn4)c(=O)c32)c(C)c1 | x | 17.1% | -15.9% | x | x | x | x | x | x
COc1ccc(C2/C=C\CN(Cc3ccccc3)C(C)C(=O)N2Cc2ccc(F)cc2)cc1 (stereo not drawn) | x | -9.0% | -9.3% | 5.2% | x | x | x | x | x
Fc1cccc(CNc2ncnc3ccc(-c4ccccc4Cl)cc23)c1 | x | -4.5% | x | x | x | x | x | x | x
CCOC(=O)[C@H](CCc1ccccc1)N[C@@H](C)C(=O)N1CCC[C@H]1C(=O)O | 5.8% | 0.0631µM*! | -9.0% | -7.4% | -1.6% | -1.6%[57.1 µM] | 25.2%[57.1 µM] | 6.1% | 4.6%[57.1 µM]
O=C(CSc1nc2scc(-c3ccco3)c2c(=O)n1-c1ccccc1)N1CCOCC1 | -26.4% | -3.9% | -4.7% | i | 13.4% | x | x | x | x
